Reference: PubChem BioAssay AID1021 (Emory University Molecular Libraries Screening Center, 2008)
Values joined by “and” are separate entries in the source; they are usually repeats but may differ in a detail not shown here. Equal values may be shown once. Screen size: about 220,000 compounds; about 2,100 (0.95%) were called active. The full list was thinned out, with actives kept by preference. Unmarked numbers belong to inactive results.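 How the source made its calls: active means compounds that cut the binding signal by more than half at the single screening dose; inactive means the rest.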

What follows are molecules tested against Induced myeloid leukemia cell differentiation protein Mcl-1 (Homo sapiens) (UniProt Q07820) (assay: disruptors of Mcl-1 and Bid BH3 peptide – biochemical, TR-FRET, 1536-well, primary screen (AID 1021;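 further: His-tagged Mcl-1 with europium anti-His antibody binding Bid BH3 peptide; 0% = Mcl-1 plus peptide wells and 100% = peptide-only wells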)). Conditions: TR-FRET Mcl-1/Bid-Dy647 peptide binding, at 21.7 µM, active compounds read high.
Induced myeloid leukemia cell differentiation protein Mcl-1 (Homo sapiens), sequence (Q07820 whole entry, looked up): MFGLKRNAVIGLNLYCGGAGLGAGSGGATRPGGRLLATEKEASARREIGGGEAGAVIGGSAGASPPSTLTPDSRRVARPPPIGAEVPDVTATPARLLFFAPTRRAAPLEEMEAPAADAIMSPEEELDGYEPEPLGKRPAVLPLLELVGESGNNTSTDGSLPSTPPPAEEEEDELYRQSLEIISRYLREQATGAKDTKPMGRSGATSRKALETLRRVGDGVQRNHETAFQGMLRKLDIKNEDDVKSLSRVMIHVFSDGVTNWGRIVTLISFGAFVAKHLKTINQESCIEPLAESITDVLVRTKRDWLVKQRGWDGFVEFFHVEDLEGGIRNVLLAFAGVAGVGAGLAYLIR

**Q.** How did the inhibition turn out when `O=C1NNC(c2ccccc2)=N/C1=C\c1ccc(Cl)cc1` was run?
**A.** -13.5%

**Q.** For `CCOC(=O)CNC(=O)CSc1nnc(COc2ccc(Cl)cc2)n1CC`, which inhibition is on record?
**A.** 59% (active)

**Q.** How did the inhibition turn out when `CC(=O)Nc1cc(C(=O)O)ccc1S(=O)(=O)c1ccc(Cl)cc1` was run?
**A.** 83% (active)

**Q.** With `CCc1cc2c(N3CCN(c4nnc(CC)s4)CC3)ncnc2s1` as the molecule, how does the inhibition read?
**A.** 56.7% (active)

**Q.** Which inhibition does the source give for `O=C(Cn1nnc(-c2ccccc2)n1)N/N=C/c1ccc(-c2ccc(Cl)cc2)o1` here?
**A.** 61% (active)

**Q.** For `O=C(NNC1=C(C(=O)C(F)(F)F)CCC1)c1ccncc1`, which inhibition is on record?
**A.** -42.6%

**Q.** For `Cc1ccc(-c2noc(CSc3nnnn3-c3ccccc3)n2)cc1`, which inhibition is on record?
**A.** 0.82%

**Q.** How did the inhibition turn out when `Cn1nc(C(F)(F)F)c(-c2ccc(F)cc2)c1NC(=O)CSCC(=O)O` was run?
**A.** -12.6%

**Q.** How did the inhibition turn out when `COC(=O)C1=C(N)Oc2cc(C)[nH]c(=O)c2C1c1ccc(Cl)cc1` (stereo not given) was run?
**A.** -43.4%

**Q.** With `CC(C)C(=O)N1CCC2(CC1)Oc1ccc(F)cc1C(=O)C21CC(c2ccccc2)=NO1` (stereo not given) as the molecule, how does the inhibition read?
**A.** -8.72%

**Q.** For `Cc1cc(/C=C2/C(=N)N3C(=NC2=O)SN=C3S(C)(=O)=O)c(C)n1-c1ccccc1`, which inhibition is on record?
**A.** -35.9%

**Q.** How did the inhibition turn out when `COC(=O)N/N=C/c1ccc(-c2ccc(Cl)c(Cl)c2)o1` was run?
**A.** 15.5%

**Q.** With `O=C(COC(=O)Cn1cnc2ccccc21)Nc1cccc2c1C(=O)c1ccccc1C2=O` as the molecule, how does the inhibition read?
**A.** 52.5% (active)

**Q.** For `CCc1cc2c(SCC(=O)Nc3ncc(Cl)c(C)c3Cl)ncnc2s1`, which inhibition is on record?
**A.** -33.7%

**Q.** With `O=C(Nc1ccc(Br)cn1)C1CCN(S(=O)(=O)c2cccs2)CC1` as the molecule, how does the inhibition read?
**A.** -17.8%

**Q.** With `CCc1ccccc1N1CN(Cc2ccco2)CNC1=S` as the molecule, how does the inhibition read?
**A.** -26.9%

**Q.** Which inhibition does the source give for `CCN(CC)CCCN=C(N)N` here?
**A.** -18.1%

**Q.** For `O=C(CS(=O)(=O)c1ccc(C(F)(F)F)cn1)NNC(=O)c1ccccc1`, which inhibition is on record?
**A.** -2.12%

**Q.** With `CCC(CC)NC(=O)CSc1nnc(-c2c[nH]c3ccccc23)o1` as the molecule, how does the inhibition read?
**A.** 1.1%

**Q.** How did the inhibition turn out when `CN(C)/C(CN1CCCCC1)=C1\N=C(c2ccccc2)OC1=O` was run?
**A.** 65.5% (active)

**Q.** With `C=CCn1c(COc2ccccc2)nnc1SCC(=O)NCC(=O)OCC` as the molecule, how does the inhibition read?
**A.** -8.17%

**Q.** Which inhibition does the source give for `O=c1c2ccccc2nnn1CSc1nnnn1-c1ccccc1` here?
**A.** -28.6%

**Q.** `Cc1cccn2c(CN(C)C3CCCc4ccccc43)c(C(=O)N3CCOCC3)nc12` (stereo not given) was tested. Which inhibition did it give?
**A.** 54.6% (active)

**Q.** How did the inhibition turn out when `O=C(C1CCCO1)N(c1ccc(F)cc1)C1C=CS(=O)(=O)C1` (stereo not given) was run?
**A.** -15.9%

**Q.** Which inhibition does the source give for `Cc1cc(C)n(CC(C)NCc2c(C(=O)N3CCOCC3)nc3c(C)cccn23)n1` (stereo not given) here?
**A.** -17.6%

**Q.** Which inhibition does the source give for `COc1ccccc1-n1cn[nH]c1=S` here?
**A.** -143%

**Q.** For `COCCCNCC(=O)Nc1sc(C)c(C)c1C(=O)OC`, which inhibition is on record?
**A.** 63.5% (active)

**Q.** `CCCCN1CCNC1=S` was tested. Which inhibition did it give?
**A.** -29.5%

**Q.** For `CCN(CC)c1ccc(NC(=O)C2CCC(CNc3c(N4CCCC4)c(=O)c3=O)CC2)c(C)c1` (stereo not given), which inhibition is on record?
**A.** -70.9%

**Q.** How did the inhibition turn out when `O=c1c2ccccc2nc(CSc2nnnn2-c2ccccc2)n1-c1ccccc1` was run?
**A.** 67% (active)

**Q.** For `Cc1noc(C)c1S(=O)(=O)Nc1ccc(C(=O)N2CCN(c3ccc(F)cc3)CC2)cc1`, which inhibition is on record?
**A.** -10.6%

**Q.** How did the inhibition turn out when `O=C(O)C(NS(=O)(=O)c1cccc2nsnc12)c1ccccc1` (stereo not given) was run?
**A.** -3.92%

**Q.** For `CCOC(=O)c1ccc(COC(=O)c2cc(=O)[nH]c3ccccc23)o1`, which inhibition is on record?
**A.** -9.7%

**Q.** Which inhibition does the source give for `C/C(=N\Nc1cccc(C(=O)O)c1)c1ccc2c(c1)Nc1ccccc1S2` here?
**A.** 92% (active)

**Q.** `Cc1c(C(=O)Nc2ccccc2)sc2nc3n(c(=O)c12)CCCCC3` was tested. Which inhibition did it give?
**A.** -9.14%

**Q.** `Cc1ccc(Nc2cc(=O)n(C3CCCCC3)c(=O)[nH]2)cc1C` was tested. Which inhibition did it give?
**A.** 94.6% (active)

**Q.** How did the inhibition turn out when `Cc1cc(C)c(C2C3=C(Nc4c2c(C)nn4-c2ccccn2)c2ccccc2C3=O)c(C)c1` (stereo not given) was run?
**A.** -27.1%

**Q.** With `CCNC(=O)NC(=O)C(C)OC(=O)C1CCN(S(=O)(=O)c2ccccc2F)CC1` (stereo not given) as the molecule, how does the inhibition read?
**A.** -21.6%

**Q.** With `Cn1c(SCc2nc3ccccc3s2)nnc1-c1ccc2c(c1)OCO2` as the molecule, how does the inhibition read?
**A.** 85.9% (active)

**Q.** `COc1ccc(CN(C)C(=S)Nc2ccc(Cl)cc2Cl)cc1` was tested. Which inhibition did it give?
**A.** -35.5%

**Q.** With `O=C(O)c1ccc(/C=N/Nc2nc(N3CCCCC3)nc(N3CCCCC3)n2)cc1` as the molecule, how does the inhibition read?
**A.** 5.5%

**Q.** How did the inhibition turn out when `Cn1cccc1/C=N/NC(=O)CNc1cccc2ccccc12` was run?
**A.** -45.9%

**Q.** Which inhibition does the source give for `CCOC(=O)Nc1ccc(NC(=O)OCC)cc1` here?
**A.** -26.4%

**Q.** Which inhibition does the source give for `COc1ccc(CN2CCCC(CNC(=O)c3ccc(F)cc3)C2)cc1OC` (stereo not given) here?
**A.** -22.9%

**Q.** With `CCCCCC(=O)Nc1ccc(-c2cn3cccnc3n2)cc1` as the molecule, how does the inhibition read?
**A.** -4.56%

**Q.** For `O=C(Oc1cccc(N2C(=O)C3C4c5ccccc5C(c5ccccc54)C3C2=O)c1)c1ccco1` (stereo not given), which inhibition is on record?
**A.** 92% (active)

**Q.** How did the inhibition turn out when `CSc1nc(C)cc(SC(C(C)=O)C(=O)Nc2ccccc2)n1` (stereo not given) was run?
**A.** -18.3%

**Q.** With `O=C(NCCCn1ccnc1)C(=O)NCC1OCCN1S(=O)(=O)c1cc(F)ccc1F` (stereo not given) as the molecule, how does the inhibition read?
**A.** -20.9%

**Q.** For `Cc1cccc(NC(=O)c2cc(N3C(=O)CCC3=O)ccc2Cl)n1`, which inhibition is on record?
**A.** 69.1% (active)

**Q.** For `O=C(O)CC12CC3CC(C1)CC(n1ncc(NCc4ccc(F)cc4)c(Cl)c1=O)(C3)C2`, which inhibition is on record?
**A.** -0.52%

**Q.** Which inhibition does the source give for `COc1cc(CNC2CCCCC2)c(Br)cc1OC1CCCC1` here?
**A.** -29.9%

**Q.** Which inhibition does the source give for `COc1ccccc1Cn1c(CO)nc2ccccc21` here?
**A.** -24.8%

**Q.** For `COc1cc(OC)nc(N/N=C(\c2ccccc2)c2ccncc2)n1`, which inhibition is on record?
**A.** 1.66%

**Q.** For `O=C(Nc1ccc2c(c1)C(=O)OC2)Nc1cccc2ccccc12`, which inhibition is on record?
**A.** -19.5%

**Q.** With `N#CCCCn1c(O)c(N=NC(=O)C(O)c2ccccc2)c2ccccc21` (stereo not given) as the molecule, how does the inhibition read?
**A.** -13.3%

**Q.** How did the inhibition turn out when `C#CCOCCOCCOCCNc1nc(N2CCN(C(=O)[C@H](Cc3ccc(O)cc3)n3cc(C(N)CC(C)C)nn3)CC2)nc(N2CCN(C(=O)[C@H](CCC(=O)O)n3cc(C(N)[C@H](C)CC)nn3)CC2)n1` (stereo not given in full) was run?
**A.** 2.45%

**Q.** How did the inhibition turn out when `CCN(CC)c1ccc(S(=O)(=O)N2CCOCC2)cc1NC(=O)CSc1cccc[n+]1[O-]` was run?
**A.** -69%

**Q.** For `COc1cccc(NC(=O)CN(C)C(C)C(=O)Nc2ccc(C#N)cc2)c1` (stereo not given), which inhibition is on record?
**A.** -15.1%

**Q.** Which inhibition does the source give for `FC(F)(F)c1cccc(N/N=C/c2ccccc2)c1` here?
**A.** 93.7% (active)

**Q.** Which inhibition does the source give for `O=c1c2[nH]c3ccc(Cl)cc3c2ncn1Cc1ccccn1` here?
**A.** 10.2%

**Q.** For `Oc1ccc(-c2nncn2-c2ccccc2)cc1`, which inhibition is on record?
**A.** -19.8%

**Q.** Which inhibition does the source give for `Cc1cccc(NC(=O)c2ccc3ccccc3n2)n1` here?
**A.** -24%

**Q.** `Nc1nc(SCc2ccccc2Cl)n[nH]1` was tested. Which inhibition did it give?
**A.** -6.93%

**Q.** With `O=S(=O)(/N=C(/Nc1ccccn1)c1ccccc1)c1ccc(Cl)cc1` as the molecule, how does the inhibition read?
**A.** -22.6%

**Q.** Which inhibition does the source give for `CCOc1ccc(N=C2NC(=O)S/C2=C\c2ccc(O)cc2)cc1` here?
**A.** 85.2% (active)

**Q.** For `CCOC(=O)c1cc2c(=O)[nH]c(C(Cl)(Cl)Cl)nc2o1`, which inhibition is on record?
**A.** 52% (active)

**Q.** How did the inhibition turn out when `CCN1C(=O)/C(=C2/Sc3ccccc3N2CCCS(=O)(=O)O)SC1=S` was run?
**A.** -30.2% and -29.9%

**Q.** With `Oc1ccccc1N1CCN(c2ncnc3sc(-c4ccccc4)cc23)CC1` as the molecule, how does the inhibition read?
**A.** -18.1%

**Q.** `O=C(O/N=C(/c1ccccc1)c1ccncc1)c1ccccc1[N+](=O)[O-]` was tested. Which inhibition did it give?
**A.** -11.8%

**Q.** For `CCc1cc2cc(OC)ccc2nc1SCC(=O)Nc1cc(OC)c(OC)cc1C(=O)O`, which inhibition is on record?
**A.** -3.27%

**Q.** How did the inhibition turn out when `O=[N+]([O-])c1cccc(C2=NCCS2)c1` was run?
**A.** -9.78%

**Q.** `COc1ccc2nc(NC(=O)NC3CCCCC3)sc2c1` was tested. Which inhibition did it give?
**A.** -6.76%

**Q.** With `CCOc1cc2c(cc1OCC)C(C(=O)O)C(c1ccc(OC)c(O)c1)N(C)C2=O` (stereo not given) as the molecule, how does the inhibition read?
**A.** -21.7%

**Q.** `CCOc1ccc(N=C2SC(C(=O)O)CC(=O)N2C)cc1` (stereo not given) was tested. Which inhibition did it give?
**A.** 3.39%

**Q.** How did the inhibition turn out when `COC(=O)c1c(C(=O)OC)c2n(c1C)CCS2` was run?
**A.** -18.6%
